CDK5 p35 inh: CDK5/p35 (human) kinase inhibition; AID 488839; 330,000 tested, 0.01% active; inhibition, % at 10 µM; Recombinant CDK5/p35, ADP-Glo luminescence, 60 min; Q00535+Q15078;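 active = highest replicate inhibition of at least 50% and at least 75% of replicates reaching 50%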
esBAF inh: SWI/SNF esBAF complex inhibition | mouse ES cells, Bmi1-luciferase knock-in reporter, 24 h; 100% = twice the neutral-well signal | reporter increase, % at 12.5 µM | 350,000 tested, 2% active; in the data active = activation above about 40%;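 also: a rise in the Bmi1 reporter signal indicates esBAF inhibition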
DYRK1A inh: inhibitors of rat Dyrk1A kinase; AID 504441; 310,000 tested, 0.43% active; Q63470; ADP-Glo luminescence, NFATc1 peptide; inhibition, % at 12.5 µM; in the data active = inhibition above about 50%
SMARCA2 act: increases SMARCA2 function in MMTV reporter cells | MG213 cells, MMTV-luciferase reporter, dexamethasone, overnight | activation, % at 9.1 µM | 370,000 tested, 1% active | AID 652017; in the data active = activation above about 7.8%
Rtt109 HAT inh: inhibitors of Candida albicans Rtt109/Vps75 histone acetyltransferase. 330,000 tested, 0.16% active. Q5AAJ8. AID 540336. purified Rtt109/Vps75, ThioGlo CoA-SH fluorescence, 4 h. inhibition, % at 34.9 µM;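 active = inhibition of at least 50% in every replicate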
Target sequence (Q5AAJ8 whole entry, looked up): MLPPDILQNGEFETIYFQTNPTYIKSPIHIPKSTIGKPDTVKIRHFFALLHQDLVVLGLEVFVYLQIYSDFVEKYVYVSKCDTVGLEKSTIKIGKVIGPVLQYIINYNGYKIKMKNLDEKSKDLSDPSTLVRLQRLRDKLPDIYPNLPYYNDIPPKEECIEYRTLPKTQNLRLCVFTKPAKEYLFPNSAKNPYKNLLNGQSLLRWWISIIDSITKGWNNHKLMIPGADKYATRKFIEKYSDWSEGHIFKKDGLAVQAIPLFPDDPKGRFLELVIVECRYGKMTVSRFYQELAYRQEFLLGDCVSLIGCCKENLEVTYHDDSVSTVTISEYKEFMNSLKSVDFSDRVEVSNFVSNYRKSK
dFosB act-1: enhances mouse delta FosB homodimer DNA binding; P13346; purified delta FosB, TAMRA-CDK5 oligo fluorescence polarization; percent of positive-control signal above neutral wells; activation, % at 25 µM; 340,000 tested, 0.99% active;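 active = mean activation above about 17%, with every replicate also reaching it, limit read from the data, passing the limit was not always enough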
Target sequence (P13346 whole entry, looked up): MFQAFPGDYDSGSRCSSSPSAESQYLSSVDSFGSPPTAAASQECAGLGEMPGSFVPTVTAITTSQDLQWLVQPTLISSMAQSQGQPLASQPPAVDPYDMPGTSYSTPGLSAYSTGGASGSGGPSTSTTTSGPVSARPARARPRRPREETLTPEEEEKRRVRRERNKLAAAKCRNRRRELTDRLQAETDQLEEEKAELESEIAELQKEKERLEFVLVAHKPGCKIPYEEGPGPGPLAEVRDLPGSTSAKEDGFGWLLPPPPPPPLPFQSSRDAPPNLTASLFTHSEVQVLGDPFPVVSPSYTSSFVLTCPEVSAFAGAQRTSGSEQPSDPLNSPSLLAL
dFosB act-2: activators of mouse delta FosB homodimer DNA binding | shares compounds with dFosB act-1 | purified delta FosB, TAMRA-CDK5 oligo fluorescence polarization; normalised: neutral wells 0, positive control 100 | activation, % at 24.9 µM | 2,400 tested, under 10 active | AID 588690;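 active = highest replicate activation at or above 34% and every replicate reaching that threshold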;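 also: higher polarization means more probe DNA bound by delta FosB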
ADP-Glo artifact: interferes with ADP-Glo luciferase readout without Dyrk1A; shares compounds with DYRK1A inh; ADP-Glo luciferase artifact assay, no Dyrk1A, luminescence; AC50, µM (top dose mostly 12 µM); 1,300 tested, under 10 active;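 active = fitted half-maximal dose AC50 no more than ten times the top valid tested dose, with luminescence dropping as dose rises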
SMARCA2 act conf: confirmation of SMARCA2 (BRM) function activators; shares compounds with SMARCA2 act; MG213 cells, MMTV-luciferase with dexamethasone, luminescence, overnight; MG213 cells expressing E1A, Rb sequestered; DMSO wells 0%, reference activator 100%; activation, % at 9.1 µM; 3,500 tested, 30% active; AID 652260;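 active = activation above its plate's cutoff, the mean activation of tested wells plus 3 SD, cut at about 7.9% in these data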
GAL4-VP16 Luc: counter-screen for SMARCA2 activators: GAL4-VP16 luciferase reporter activation. shares compounds with SMARCA2 act. HEK293 GAL4-VP16 pG5luc reporter, luciferase luminescence; scaled: DMSO wells 0%, SAHA wells 100%. 3,500 tested, 41% active. activation, % at 9.1 µM;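 active = activation above the solvent-only control well mean plus 3 SD, averaged across control plates, cut at about 5.2% in these data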
Numbers stand for hits; – = inactive; · = not tested or not shown; ! = not active in a repeat. The list is not random: actives were taken first. Their share in the collection is about 3.2%.

SMILES	CDK5 p35 inh	esBAF inh	DYRK1A inh	SMARCA2 act	Rtt109 HAT inh	dFosB act-1	others
N#Cc1cccc(-c2ccc([C@H]3[C@@H](CO)N4CCCCN(C(=O)Cc5cccnc5)C[C@H]34)cc2)c1	·	–	·	·	·	·
COc1ccc2c3c([nH]c2c1)C(C)=NCC3	–	–	86	–	–	–	ADP-Glo artifact=–
COc1cc2c(cc1OC)-c1c3c(cc4c1[C@@H](C2)N(C)CC4)OCO3	–	–	66	11	–	–	ADP-Glo artifact=–;SMARCA2 act conf=15;GAL4-VP16 Luc=–
CCCN1[C@@H]2c3ccc(-c4ccccc4)c(=O)n3C[C@H]1[C@H](CO)[C@H]2C(=O)OC	·	–	·	·	·	·
CN(C)CCN(C(=O)COc1ccc(Cl)cc1)c1nc2cc3c(cc2s1)OCO3	–	–	–	–	–	24	dFosB act-2=–
O=C1CN=C(c2ccccc2)c2oc3ccc(Br)cc3c2N1	–	·	–	–	–	30	dFosB act-2=–
N#CC(C#N)=Cc1ccc(N2CCOCC2)cc1	–	–	–	–	–	–
COC(=O)[C@@H]1[C@@H](CO)[C@@H]2Cn3c(ccc(C4=CCCCC4)c3=O)[C@H]1N2C(=O)Cc1ccccn1	·	–	·	·	·	·
CCn1c(O)c(C=Nc2ccc(N3CCOCC3)c(Br)c2)c(=O)n(CC)c1=S	–	–	–	–	–	24
NC(=S)c1cn(C2OC(CO)C(O)C2O)c2ncnc(N)c12 (stereo not given)	–	–	95	–	–	–	ADP-Glo artifact=–
O=c1[nH]c(=S)[nH]c(O)c1N=Nc1ccc(S(=O)(=O)N2CCc3ccccc32)cc1	–	·	–	14	–	29	dFosB act-2=–;SMARCA2 act conf=11;GAL4-VP16 Luc=–
COC(=O)[C@@H]1[C@@H](CO)[C@@H]2Cn3c(ccc(-c4ccccc4F)c3=O)[C@H]1N2C(=O)C1CC1	·	–	·	·	·	·
O=C(Cc1cccnc1)N1CCCCN2[C@H](CO)[C@@H](c3ccc(C#CC4(O)CCCC4)cc3)[C@@H]2C1	·	–	·	·	·	·
CCCNC(=O)[C@H]1[C@H](CO)[C@H]2Cn3c(cccc3=O)[C@H]2N1C	·	–	·	·	·	·
CCOc1ccc(C2C(C#N)=C(N)Oc3c2c(=O)oc2ccccc32)cc1 (stereo not given)	–	–	–	–	–	21	dFosB act-2=–
CC1=NCCc2c1[nH]c1cc(O)ccc21	–	–	79	–	–	–	ADP-Glo artifact=–
COC(=O)[C@H]1[C@H](CO)[C@H]2Cn3c(cccc3=O)[C@@H]1N2Cc1nccs1	·	–	·	·	·	·
CCN1[C@@H]2Cn3c(ccc(-c4cccc(OC)c4)c3=O)[C@H]1[C@@H](C(=O)OC)[C@@H]2CO	·	–	·	·	·	·
Cc1sc2ncnc(N3CCC(C(=O)Nc4ccc(C#N)c(Cl)c4)CC3)c2c1C	–	–	·	–	–	32	dFosB act-2=–
O=c1[nH]c(=O)n(-c2ccccc2)c(O)c1/C=C1/C(c2ccccc2)=Nc2ccccc21	–	·	61	–	–	–	ADP-Glo artifact=–
COC(=O)[C@H]1[C@H](CO)[C@H]2Cn3c(ccc(-c4ccncc4)c3=O)[C@@H]1N2S(=O)(=O)c1ccccc1F	·	–	·	·	·	·
O=C1CN=C(c2ccc(Br)cc2)c2oc3ccccc3c2N1	–	–	–	–	–	–
CCSC(=O)N1CCCCCC1	–	–	·	7.8	–	–
COC(=O)[C@@H]1[C@@H](CO)[C@@H]2Cn3c(ccc(C4=CCCCC4)c3=O)[C@H]1N2CC1CCCC1	·	–	·	·	·	·
CCn1c(O)c(C=Nc2ccc(N3CCOCC3)cc2)c(=O)n(CC)c1=S	–	–	–	–	–	–
SMILES	CDK5 p35 inh	esBAF inh	DYRK1A inh	SMARCA2 act	Rtt109 HAT inh	dFosB act-1	others
COc1ccc(OCC(=O)N2CCN(Cc3ccc4c(c3)OCO4)CC2)cc1	–	–	–	–	–	–
Clc1ccc(N2CCN(Cc3ccccc3Cl)CC2)cc1	–	–	–	8.2	–	–	SMARCA2 act conf=–;GAL4-VP16 Luc=–
CCn1nc(/C=C/c2ccccc2)nc2c(=O)n(C)c(=O)nc1-2	–	·	50	–	–	–	ADP-Glo artifact=–
Cc1ccccc1CN1Cc2cnnn2-c2ccccc2C1C#N (stereo not given)	–	–	·	9.2	–	–	SMARCA2 act conf=–;GAL4-VP16 Luc=–
O=C1CC[C@@]2(O)[C@H]3Cc4ccc(O)c5c4[C@@]2(CCN3CC2CC2)C1O5 (stereo not given in full)	·	·	·	–	·	·
Clc1ccccc1CN1CCN(c2ccccc2)CC1	–	–	–	–	–	–
COc1ccc(-n2c(/C=C/c3ccc(O)cc3)nc3ccccc3c2=O)cc1	–	–	–	–	–	–
COC(=O)[C@H]1[C@H](CO)[C@H]2Cn3c(ccc(C4=CCCCC4)c3=O)[C@@H]1N2Cc1cccnc1	·	–	·	·	·	·
O=C(O)[C@H]1[C@H](CO)[C@H]2Cn3c(ccc(-c4cncnc4)c3=O)[C@@H]1N2C(=O)NC1CCCC1	·	–	·	·	·	·
O=C(NC1CCCCC1)Oc1cc2oc(=O)sc2cc1Cl	–	·	–	–	89	–
CC1(C)CN=C(Nc2nc3ccccc3s2)S1	–	50	–	–	–	–
COC(=O)C1=C(c2ccc(F)cc2OCc2ccccc2)C[C@@H]2CC[C@H]1N2C(=O)NC1CC1	–	–	55	–	–	–	ADP-Glo artifact=–
O=C(Cc1ccccc1)N1C[C@H]2[C@@H](c3ccccc31)[C@@H](CO)N2Cc1ccccc1	·	–	·	·	·	·
CC(=O)C1C(N2CC2)CC2C3CC=C4CC(O)CCC4(C)C3CCC21C (stereo not given)	–	–	·	–	–	36	dFosB act-2=–
COC(=O)C(O)(c1ccc(NC(=O)NC2CCCCC2)cc1)C(F)(F)F (stereo not given)	–	–	–	10	–	–	SMARCA2 act conf=–;GAL4-VP16 Luc=5.2
OC12ONC(c3ccccn3)C1N1CCC2CC1 (stereo not given)	–	–	–	10.0	·	–	SMARCA2 act conf=–;GAL4-VP16 Luc=–
COc1ccc2c(c1)[nH]c1c(C)nccc12	–	–	–	–	–	–
COc1ccc(C(C)=O)cc1CC(C(=O)c1ccccc1)N(C)C (stereo not given)	–	41	–	–	–	–
N#C/C(=C\c1ccc(O)cc1)C(=O)O (tested in a mixture with another compound)	–	–	79	–	–	–	ADP-Glo artifact=–

Bioassay records (PubChem BioAssay)
